Values joined by “and” are separate entries in the source; they are usually repeats but may differ in a detail not shown here. Equal entries are not always repeated. Unmarked numbers belong to inactive results. For part of these data: Potency and affinity values are given separately. Active and inactive are the calls of the source. Unless noted, no rule for the calls is given here.

Experiment [1] in a line: antimalarial activity against Dd2 strain (AID 2302;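 active = growth inhibition above 50% at the single 2 µM test dose, taken to imply half-maximal potency below 2 µM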;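 also: 0% = DMSO untreated growth and 100% = chloroquine plus artemisinin killed control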). The following applies: P. falciparum Dd2 in RBCs, LDH growth readout, 72 h; at 2 µM; active compounds read high.
Experiment [2] can be described thus: HepG2 cytotoxicity, primary screen, cytotoxicity control for P. falciparum antimalarial project, cell-based, ATP luminescence (AID 2303;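 active = inhibition above 50%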;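 also: 0% = DMSO wells and 100% = digitonin-killed cells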). The following applies: HepG2 viability, 24-48 h, at 10 µM, active compounds read high.
Experiment [3] addresses L-lactate dehydrogenase (Plasmodium falciparum (isolate CDC / Honduras)) (UniProt Q27743). The experiment in a line: PfLDH activity inhibition – cell lysate, 3D7 strain, counter-screen for P. falciparum growth inhibition project (AID 2304).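 Also: 0% = vehicle and 100% = reference inhibitor.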 The conditions noted are these: P. falciparum 3D7 crude extract, LDH APAD/NBT absorbance; at 2 µM; active compounds read high. Background: A counterscreen serves to expose hits that act by an unwanted route or on another target.

Experiment [4] can be described thus: inhibition of 3D7 malaria parasite growth – strain 3D7 (AID 2306).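 Also: 0% = DMSO wells and 100% = chloroquine plus artemisinin control wells.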 The conditions noted are these: P. falciparum 3D7 erythrocytic growth, LDH absorbance, 72 h; at 2 µM; active compounds read high.
The target in experiment [5] is Calcium-dependent protein kinase 1 (Plasmodium falciparum (isolate 3D7)) (UniProt P62344). In words: PfCDPK1 kinase inhibitors, biochemical, TCAMS library (AID 1159585; cut-off not given, nearly all actives have IC50 up to about 0.98 µM;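 also: inhibitors leave more ATP so luminescence rises with inhibition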). The conditions noted are these: recombinant PfCDPK1, Kinase-Glo ATP depletion luminescence.
Experiment [6] has as its target Plasmodium falciparum protein kinase 6 (PK6, PF3D7_1337100) (UniProt Q8IDW1). The experiment in a line: PfPK6 kinase inhibitors, biochemical, TCAMS library (AID 1159586). The following applies: recombinant PfPK6, Kinase-Glo ATP depletion luminescence. A general note: In Kinase-Glo more light means more ATP remaining.
The target in experiment [7] is Protein kinase 7 (PK7), Plasmodium falciparum 3D7 (PF3D7_0213400) (UniProt Q7YTF7). In words: inhibition of Plasmodium PK7 catalytic activity – biochemical, TCAMS antimalarial set, Kinase-Glo luminescence (AID 1159587). The following applies: recombinant PfPK7, Kinase-Glo ATP depletion luminescence.
In experiment [8] the target is Calcium-dependent protein kinase 4 (Plasmodium falciparum (isolate 3D7)) (UniProt Q8IBS5). The experiment in a line: PfCDPK4 kinase inhibitors, biochemical, TCAMS library (AID 1159588; cut-off not given, nearly all actives have IC50 up to about 0.91 µM). The conditions noted are these: recombinant PfCDPK4, Kinase-Glo ATP depletion luminescence.
Chain of Calcium-dependent protein kinase 4 (Plasmodium falciparum (isolate 3D7)) (Q8IBS5 whole entry, looked up): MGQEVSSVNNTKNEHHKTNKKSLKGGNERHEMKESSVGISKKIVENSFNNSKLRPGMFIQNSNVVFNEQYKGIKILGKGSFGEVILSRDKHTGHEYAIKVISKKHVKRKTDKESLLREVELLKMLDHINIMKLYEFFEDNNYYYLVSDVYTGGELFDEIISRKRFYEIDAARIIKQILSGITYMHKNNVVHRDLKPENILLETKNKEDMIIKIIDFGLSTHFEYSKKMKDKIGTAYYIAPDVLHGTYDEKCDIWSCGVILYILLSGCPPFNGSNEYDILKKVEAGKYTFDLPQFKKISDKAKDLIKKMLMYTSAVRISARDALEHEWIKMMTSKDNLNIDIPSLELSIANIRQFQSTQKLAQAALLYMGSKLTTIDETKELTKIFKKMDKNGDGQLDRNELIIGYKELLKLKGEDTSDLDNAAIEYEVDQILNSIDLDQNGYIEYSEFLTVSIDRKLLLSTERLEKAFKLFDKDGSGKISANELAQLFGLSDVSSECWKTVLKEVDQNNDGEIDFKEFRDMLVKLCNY

Chain of L-lactate dehydrogenase (Plasmodium falciparum (isolate CDC / Honduras)) (Q27743 whole entry, looked up): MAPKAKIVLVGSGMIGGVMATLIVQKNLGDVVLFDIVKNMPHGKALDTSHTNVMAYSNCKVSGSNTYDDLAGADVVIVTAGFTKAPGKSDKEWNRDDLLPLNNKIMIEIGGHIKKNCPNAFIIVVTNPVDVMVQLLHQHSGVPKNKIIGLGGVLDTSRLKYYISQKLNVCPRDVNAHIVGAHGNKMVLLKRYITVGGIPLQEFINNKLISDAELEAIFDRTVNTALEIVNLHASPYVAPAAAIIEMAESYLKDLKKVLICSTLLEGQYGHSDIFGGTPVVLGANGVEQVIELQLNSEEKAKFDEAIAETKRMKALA
Chain of Protein kinase 7 (PK7), Plasmodium falciparum 3D7 (PF3D7_0213400) (Q7YTF7 1-343): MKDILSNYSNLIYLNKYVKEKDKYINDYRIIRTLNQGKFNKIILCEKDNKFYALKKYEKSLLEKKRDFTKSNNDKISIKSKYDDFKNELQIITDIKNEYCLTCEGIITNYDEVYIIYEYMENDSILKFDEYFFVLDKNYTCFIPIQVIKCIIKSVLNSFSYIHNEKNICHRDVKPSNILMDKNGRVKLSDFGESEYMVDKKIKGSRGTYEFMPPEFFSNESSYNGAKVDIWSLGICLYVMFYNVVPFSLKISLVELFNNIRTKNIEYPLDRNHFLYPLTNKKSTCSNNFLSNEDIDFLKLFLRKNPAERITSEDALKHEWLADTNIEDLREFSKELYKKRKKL
Chain of Calcium-dependent protein kinase 1 (Plasmodium falciparum (isolate 3D7)) (P62344 whole entry, looked up): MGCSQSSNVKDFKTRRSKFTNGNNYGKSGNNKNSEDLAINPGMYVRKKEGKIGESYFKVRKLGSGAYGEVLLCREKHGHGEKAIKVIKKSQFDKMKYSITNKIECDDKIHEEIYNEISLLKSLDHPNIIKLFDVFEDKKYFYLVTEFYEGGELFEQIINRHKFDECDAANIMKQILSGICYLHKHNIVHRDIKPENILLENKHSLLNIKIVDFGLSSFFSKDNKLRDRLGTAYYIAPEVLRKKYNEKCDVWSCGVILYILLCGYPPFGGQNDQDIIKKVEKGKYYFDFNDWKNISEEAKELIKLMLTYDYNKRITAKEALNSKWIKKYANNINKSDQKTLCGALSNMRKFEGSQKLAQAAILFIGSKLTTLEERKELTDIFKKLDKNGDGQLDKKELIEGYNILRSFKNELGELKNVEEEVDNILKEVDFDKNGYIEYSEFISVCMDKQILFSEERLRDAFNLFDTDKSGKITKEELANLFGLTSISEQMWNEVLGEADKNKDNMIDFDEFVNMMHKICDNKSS
Chain of Plasmodium falciparum protein kinase 6 (PK6, PF3D7_1337100) (Q8IDW1 1-305): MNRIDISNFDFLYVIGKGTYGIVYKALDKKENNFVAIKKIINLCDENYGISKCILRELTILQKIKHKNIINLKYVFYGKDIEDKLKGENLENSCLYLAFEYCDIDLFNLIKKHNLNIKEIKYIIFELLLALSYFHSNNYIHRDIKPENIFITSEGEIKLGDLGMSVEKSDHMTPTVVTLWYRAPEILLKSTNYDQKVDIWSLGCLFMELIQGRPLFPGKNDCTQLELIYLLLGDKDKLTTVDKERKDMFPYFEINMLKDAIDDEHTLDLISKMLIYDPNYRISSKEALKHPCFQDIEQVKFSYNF

Take `CCCC(C)NC(=O)C(N)Cc1cccc(I)c1` (centres undefined): the growth inhibition in experiment [1] was 65% (active); in experiment [4] it was 95% (active). Further, the inhibition in experiment [2] is 11%; in experiment [3], 0%. For the same compound, the outcome in experiment [5], in experiment [6], in experiment [7] and in experiment [8] was inactive.

Consider `O=c1cc(N2CCCNCC2)c(Cl)nn1Cc1ccc(NS(=O)(=O)c2ccc(Oc3ccccc3)cc2)cc1`, for which the results for the growth inhibition in experiment [1] and in experiment [4] were -4% and 98% (active), respectively. Also, the inhibition in experiment [2] was 0%; in experiment [3] it was -2%. Further, the result in experiment [5], in experiment [6], in experiment [7] and in experiment [8] was inactive.

As to `COc1ccc(-c2cccc(NC(=O)c3ccc(F)cc3)c2)cc1CNC(C)C`, the figures for the growth inhibition in experiment [1] and in experiment [4] were 9% and 83% (active), respectively. Further, the values for the inhibition in experiment [2] and in experiment [3] were 32% and 1%, respectively. For the same compound, the outcome in experiment [5], in experiment [6], in experiment [7] and in experiment [8] was inactive.

For `CCc1cn2c3c(cc(C(=O)N[C@@H](Cc4cc(F)cc(F)c4)[C@H](O)CNC4CC4)cc13)N(C)S(=O)(=O)CC2`, the values for the growth inhibition in experiment [1] and in experiment [4] were 99% (active) and 100% (active), respectively. Further, the inhibition in experiment [2] is 3%; in experiment [3], 0%. Also, the result in experiment [5], in experiment [6], in experiment [7] and in experiment [8] was inactive.

As to `CN1CCN(Cc2ccc(-c3cc4nccc(Nc5ccc(Oc6ccccc6)cc5)c4cc3Cl)o2)CC1`, the growth inhibition is 99% (active) in experiment [1] and 100% (active) in experiment [4]. In addition, the figures for the inhibition in experiment [2] and in experiment [3] were 3% and -5%, respectively. Moreover, the result in experiment [5], in experiment [6], in experiment [7] and in experiment [8] was inactive.

On to `COc1cc(F)c2ncc(Cl)c([C@H](O)CN3CCC(NCc4cc5c(cn4)OCCO5)CC3)c2c1`, for which the figures for the growth inhibition in experiment [1] and in experiment [4] were 49% and 102% (active), respectively. Also, the values for the inhibition in experiment [2] and in experiment [3] were 10% and 4%, respectively. The result in experiment [5], in experiment [6], in experiment [7] and in experiment [8] was inactive.

Turning to `Cn1nc(-c2ccc(CN[C@@H]3CCc4ccc(O)cc43)cc2)c2cnc(NCCCN3CCCC3)nc21`, the figures for the growth inhibition in experiment [1] and in experiment [4] were 61% (active) and 101% (active), respectively. The figures for the inhibition in experiment [2] and in experiment [3] were 8% and 2%, respectively. Besides, the result in experiment [5], in experiment [6], in experiment [7] and in experiment [8] was inactive.

As for `Cc1cc(-c2ccc(O)c(CNC3CCCCC3)c2)cnc1N`, the growth inhibition in experiment [1] was 100% (active); in experiment [4], 102% (active). Also, the inhibition in experiment [2] is 27%; in experiment [3] it was -4%. Besides, the outcome in experiment [5], in experiment [6], in experiment [7] and in experiment [8] was inactive.

On to `CCc1cn(CC(=O)N(CCOc2ccc(-c3ccc(C(F)(F)F)cc3)cc2)CCN(CC)CC)c(SCc2ccc(F)cc2)nc1=O`, for which the results for the growth inhibition in experiment [1] and in experiment [4] were 29% and 95% (active), respectively. The inhibition in experiment [2] was 46%; in experiment [3], -3%. For the same compound, the result in experiment [5], in experiment [6], in experiment [7] and in experiment [8] was inactive.

In the case of `COc1cc(Cc2cnc(N)nc2N)cc(OCCCCc2nn[nH]n2)c1OC`, the growth inhibition was 0% in experiment [1] and 97% (active) in experiment [4]. Further, the inhibition was 7% in experiment [2] and 1% in experiment [3]. Further, the outcome in experiment [5], in experiment [6], in experiment [7] and in experiment [8] was inactive.

`O=C(NCCCCN1CCCC2c3ccc(O)cc3CCC21)c1ccc(-c2ccccc2)cc1` (centres undefined): the growth inhibition is 25% and 7% in experiment [1]; 96% (active) in experiment [4]. In addition, the inhibition is 32% and 26% in experiment [2]; -8% and 3% in experiment [3]. Further, the result in experiment [5], in experiment [6], in experiment [7] and in experiment [8] was inactive.

On to `COc1ccc(C(C(=O)NC2CCN(C[C@H](O)c3ccnc4ccc(OC)cc34)CC2)N2CCN(Cc3ccccc3)CC2)cc1` (some centres undefined), for which the results for the growth inhibition in experiment [1] and in experiment [4] were 72% (active) and 100% (active), respectively. Also, the inhibition is 18% in experiment [2] and -9% in experiment [3]. Besides, the result in experiment [5], in experiment [6], in experiment [7] and in experiment [8] was inactive.

`CC(=O)N/N=C/[C@H](CCc1ccccc1)NC(=O)[C@H](CC(C)C)NC(=O)c1ccc(OCCN2CCOCC2)cc1`: the growth inhibition in experiment [1] was 87% (active); in experiment [4], 96% (active). In addition, the inhibition was 4% in experiment [2] and -9% in experiment [3]. Moreover, the outcome in experiment [5], in experiment [6], in experiment [7] and in experiment [8] was inactive.

Take `O=C(CCCCCNC(=O)c1ccc(O)c(-c2ccc(Cl)c(Cl)c2)c1)NCCN1CCCCC1`: the growth inhibition is 1% in experiment [1] and 93% (active) in experiment [4]. Moreover, the inhibition is -4% in experiment [2] and 0% in experiment [3]. The outcome in experiment [5], in experiment [6], in experiment [7] and in experiment [8] was inactive.

In the case of `CCNc1cc(C(=O)N[C@@H](Cc2ccccc2)[C@H](O)CNCCc2ccccc2)cc(N2CCCC2=O)c1`, the growth inhibition in experiment [1] is 46%; in experiment [4], 92% (active). In addition, the inhibition in experiment [2] is -4%; in experiment [3] it was 2%. The outcome in experiment [5], in experiment [6], in experiment [7] and in experiment [8] was inactive.

For the compound `O=C(Nc1ccncc1)c1cn(-c2ccccc2)nc1-c1cccs1`, the growth inhibition in experiment [1] is 10%; in experiment [4] it was 98% (active). The inhibition in experiment [2] is 7%; in experiment [3], 4%. Also, the result in experiment [5], in experiment [6], in experiment [7] and in experiment [8] was inactive.

Turning to `CC(C)(C)C1CCc2nc(N)nc(N)c2C1` (centres undefined), the growth inhibition was 38% in experiment [1] and 94% (active) in experiment [4]. Moreover, the inhibition was 69% (active) in experiment [2] and 6% in experiment [3]. In addition, the outcome in experiment [5], in experiment [6], in experiment [7] and in experiment [8] was inactive.

With `N#Cc1ccc2c(c1)CN(CCC1CCC(NC(=O)/C=C/c3c[nH]c4ccccc34)CC1)CC2` (centres undefined), the growth inhibition in experiment [1] was 24% and 27%; in experiment [4] it was 92% (active) and 97% (active). Besides, the inhibition in experiment [2] is 10% and 20%; in experiment [3], -3% and -9%. Also, the result in experiment [5], in experiment [6], in experiment [7] and in experiment [8] was inactive.

For orientation: inhibition means the drop in the measured response relative to a control, in per cent.

Values taken from PubChem BioAssay.
